Assay outcomes deposited in PubChem BioAssay by National Center for Advancing Translational Sciences (NCATS).
AMA1-RON2 inh: qHTS for Inhibitors of AMA1-RON; Towards Development of Antimalarial Drug Lead: Primary Screen | Potency, µM (highest dose often 58.2 µM), for inactives: at the highest dose activity change, negative = inhibition, most hits filed as inhibitors | 360,000 tested, 0.2% active | AlphaScreen AMA1-biotinylated RON2 peptide binding | Plasmodium falciparum AMA1 (3D7) - RON2 peptide interaction;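 further: potency means the concentration at half of the fitted maximal effect; 0% = vehicle wells and -100% = peptide control; nearly all actives have a fitted effect of over 45% in size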
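AMA1 (3D7) with his tag at 25 nM final met compounds first, then biotinylated RON2 peptide at 25 nM; detection used donor plus acceptor beads, 10 µg/mL apiece, read by AlphaScreen after 30 min at room temperature.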
CHX counter: Cycloheximide Counterscreen for Small Molecule Inhibitors of Shiga Toxin. cell reporter, cycloheximide protein synthesis inhibition counterscreen. max response, %. 300,000 tested, 12% active. AID 2314, 2010; in the data active means max response mostly above about 13%, no sharp cut-off; inactive means mostly below about 14%; further: read at 38.3 µM for the half of the compounds with a filed dose; 0% is about no effect
AmpC no deterg: qHTS Inhibitors of AmpC Beta-Lactamase (assay without detergent) | AID 485341, 2010 | Potency, µM (doses to about 57.1 µM), for the others: at the highest dose activity change, negative = inhibition, usual class: inhibitors | 330,000 tested, 0.52% active | AmpC nitrocefin hydrolysis, absorbance 480 nm, 0.0001% Triton;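 further: potency means the concentration at half of the fitted maximal effect; plate controls were no compound for no effect and no enzyme for full effect; nearly all actives have a fitted effect of over 20% in size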
Target sequence (P00811 whole entry, looked up): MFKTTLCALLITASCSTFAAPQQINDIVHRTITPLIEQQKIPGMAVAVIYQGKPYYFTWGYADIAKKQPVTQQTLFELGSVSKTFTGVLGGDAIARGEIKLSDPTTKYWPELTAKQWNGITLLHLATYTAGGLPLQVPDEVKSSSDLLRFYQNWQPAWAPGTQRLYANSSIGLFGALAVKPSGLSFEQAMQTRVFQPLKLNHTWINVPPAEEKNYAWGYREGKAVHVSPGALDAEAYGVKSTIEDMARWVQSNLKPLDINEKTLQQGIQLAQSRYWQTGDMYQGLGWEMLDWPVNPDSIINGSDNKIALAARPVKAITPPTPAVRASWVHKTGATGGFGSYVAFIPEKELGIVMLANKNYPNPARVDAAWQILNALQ
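20 mM phosphate pH 7.0 + 0.01% (detergent screen) or 0.0001% Triton X-100; 5.3 nM AmpC reagent; cpd preinc 15 min RT; nitrocefin (800 uM stock) to start; A480 q20 s × 4 min; Activity was normalised to no-enzyme and no-compound control wells.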
AmpC inh detg: qHTS Inhibitors of AmpC Beta-Lactamase (assay with detergent); P00811; AmpC hydrolysis of nitrocefin, absorbance 480 nm, 0.01% Triton; Potency, µM (titrated, usually from 114 µM), for inactives: at the highest dose activity change, negative = inhibition, usual class: inhibitors; 370,000 tested, 0.041% active;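 further: potency means the concentration at half of the fitted maximal effect; 0% = no-compound wells and -100% = no-enzyme wells; nearly all actives have a fitted effect of over 25% in size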
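20 mM phosphate pH 7.0 + 0.01% (detergent screen) or 0.0001% Triton X-100; 5.3 nM AmpC reagent; cpd preinc 15 min RT; nitrocefin (800 uM stock) to start; A480 q20 s × 4 min; Activity was normalised to no-enzyme and no-compound control wells.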
SARS PLpro yeast: qHTS of Yeast-based Assay for SARS-CoV PLP | S. cerevisiae expressing SARS-CoV PLpro, growth rescue | Potency, µM (titrated, usually from 32.9 µM), for the others: at the highest dose activity, positive = growth rescue, hits mostly activators | 330,000 tested, 0.19% active | AID 485353, 2010; calls by dose curve; further: potency means the concentration at half of the fitted maximal effect; 0% is about no effect; nearly all actives have a fitted effect of over 55% in size
Shiga toxin inh: A qHTS for Small Molecule Inhibitors of Shiga Toxin; Vero cells, Shiga toxin protein synthesis inhibition reporter; inhibition, % at 38.7 µM; 290,000 tested, 9.2% active; in the data active means inhibition mostly above about 28%, no sharp cut-off; inactive means mostly below about 43%; further: 0% is about no effect
Active calls of the source: *; [ ] = another dose, or the depositor's remark. Many of the other results were omitted from the sample, so hits are more common in it than they were. Unless noted, the call rests on the fitted dose curve; in most records, active means well fitted curve in the direction sought with a large enough effect; inconclusive means small, poorly fitted or top-dose-only effect, or another doubt; inactive means no such curve, though single readings can be large; an effect the other way counts as inactive or inconclusive.

Screening COc1ccc(N=Cc2cc(Cc3ccccc3Cl)cc([N+](=O)[O-])c2O)cc1OC returned AMA1-RON2 inh 14%, CHX counter 11, AmpC no deterg -29%, AmpC inh detg 5%, SARS PLpro yeast 2% and Shiga toxin inh 9.
COc1ccc(-c2cc(C(=O)N3CCN(S(=O)(=O)c4ccccc4)CC3)[nH]n2)cc1 was read as AMA1-RON2 inh 2%, CHX counter 5.9*, AmpC no deterg -10%, AmpC inh detg -15%, SARS PLpro yeast 5% and Shiga toxin inh 20.
For Clc1ccc(-c2nnc(-c3ccc(Br)o3)o2)c(Cl)c1 the results were AMA1-RON2 inh 35%, CHX counter 15*, AmpC no deterg -13%, AmpC inh detg inconclusive, SARS PLpro yeast -4% and Shiga toxin inh 30.
Screening CCCc1cc(C(=O)Nc2cc(C)on2)no1 returned AMA1-RON2 inh -3%, CHX counter 13*, AmpC no deterg 2%, AmpC inh detg -22%, SARS PLpro yeast 4% and Shiga toxin inh 61.
Screening O=C1C(=C(c2ccccc2)c2ccccc2)Nc2ccccc21 returned AMA1-RON2 inh 25µM*, CHX counter 4, AmpC no deterg -24%, AmpC inh detg 0%, SARS PLpro yeast -17% and Shiga toxin inh 3.
`CS(=O)(=O)N1CCC(Oc2ccccc2C(=O)N2CCC[C@H]2CO)CC1` gave AMA1-RON2 inh -2%, CHX counter 17*, AmpC no deterg -14%, AmpC inh detg -2%, SARS PLpro yeast -7% and Shiga toxin inh 40.
For O=C1C=C(O)c2cccc3cccc1c23 the results were AMA1-RON2 inh -2%, CHX counter 1, AmpC no deterg -31%, AmpC inh detg -22% and SARS PLpro yeast -2%.
Cc1c(Cl)cccc1Nc1nc(N)nc(CN2CCc3ccccc3C2)n1 was read as AMA1-RON2 inh 8%, CHX counter 4, AmpC no deterg 43%, AmpC inh detg 2%, SARS PLpro yeast -10% and Shiga toxin inh -17.
O=C1C(=Cc2ccc(Br)o2)C(=O)c2ccccc21 was read as AMA1-RON2 inh -14%, CHX counter 30*, AmpC no deterg -16%, AmpC inh detg inconclusive, SARS PLpro yeast 5% and Shiga toxin inh -3.
Screening c1cn2c(Nc3ccc4c(c3)OCCO4)c(-c3ccc(N4CCOCC4)cc3)nc2cn1 returned AMA1-RON2 inh -6%, CHX counter 24*, AmpC no deterg 127%, AmpC inh detg -1%, SARS PLpro yeast -2% and Shiga toxin inh 53*.
`COC(=O)C1=C[C@@H](C(=O)OC)[C@@H]2C3=C(C(=O)[C@@]2(C)NC(=O)c2ccccc2)[C@H](C)[C@@H]2C(=O)N(Cc4ccccc4)C(=O)[C@@H]2[C@@H]3C1` gave CHX counter 0 and Shiga toxin inh 2.
COc1ccc(-c2cc(-c3c(O)c(OC)c4occc4c3OC)[nH]n2)cc1OC was read as AMA1-RON2 inh -6%, CHX counter 23*, AmpC no deterg 22%, AmpC inh detg -3%, SARS PLpro yeast -24% and Shiga toxin inh 25.
Screening O=C(OCC(=O)N1CCCC1)c1ccc(S(=O)(=O)N2CCOCC2)cc1 returned AMA1-RON2 inh 0%, CHX counter 1, AmpC no deterg -8%, AmpC inh detg inconclusive, SARS PLpro yeast 1% and Shiga toxin inh -5.
For O=C1CC(c2cccc(Cl)c2)CC(O)=C1C=Nc1cccc(Cl)c1 (stereo not given) the results were AMA1-RON2 inh -6%, CHX counter -1, AmpC no deterg -19%, AmpC inh detg -2%, SARS PLpro yeast -77% and Shiga toxin inh 4.
COC(=O)c1ccc(COc2ccccc2[N+](=O)[O-])o1 was read as AMA1-RON2 inh -3%, CHX counter 45*, AmpC no deterg -14%, AmpC inh detg 0%, SARS PLpro yeast -9% and Shiga toxin inh 73*.
`Cc1ccc(C(=O)O/N=C/c2ccc(N(C)C)cc2)cc1` gave AMA1-RON2 inh 6%, CHX counter -3, AmpC no deterg -16%, AmpC inh detg 4%, SARS PLpro yeast 1% and Shiga toxin inh -1.
`CN(C)C(CNC(=O)c1ccc(C(F)(F)F)cc1)c1ccco1` (stereo not given) gave AMA1-RON2 inh 34%, CHX counter 17*, AmpC no deterg 11%, AmpC inh detg -9%, SARS PLpro yeast 1% and Shiga toxin inh 17.
Cc1ccc2oc(-c3cccc(NC(=O)/C=C/c4cccc([N+](=O)[O-])c4)c3C)nc2c1 was read as AMA1-RON2 inh -10%[2.32 µM], CHX counter 57*, AmpC no deterg -34%, AmpC inh detg inconclusive, SARS PLpro yeast 0% and Shiga toxin inh 97*.
O=C(O)CC/C(=N/NC(=O)c1cccs1)c1ccccc1 was read as AMA1-RON2 inh 0%, CHX counter 77*, AmpC no deterg -29%, AmpC inh detg -13%, SARS PLpro yeast 4% and Shiga toxin inh 24*.
CCOC(=O)Cc1csc(NC(=O)c2ccc(Cl)s2)n1 was read as AMA1-RON2 inh 7%, CHX counter 60*, AmpC no deterg -24%, AmpC inh detg inconclusive, SARS PLpro yeast -4% and Shiga toxin inh 54*.
For Cn1c(=O)c2[nH]c(C3CCC3)nc2n(C)c1=O the results were AMA1-RON2 inh -16%.
O=C(COC(=O)c1ccccc1)Nc1ncc([N+](=O)[O-])s1 was read as AMA1-RON2 inh -1%, AmpC no deterg -59% and SARS PLpro yeast -41%.
`Cc1ccc(C)c(Cn2nc(C)n3c(cc4cc(C)ccc43)c2=O)c1` gave AmpC inh detg 3%.
COc1ccccc1OCCCC(=O)Nc1nccs1 was read as AMA1-RON2 inh -4%, CHX counter 52*, AmpC no deterg -19%, AmpC inh detg -6%, SARS PLpro yeast -1% and Shiga toxin inh 89*.
`COC(=O)CN(C)C(=O)c1cccc(OC2CCN(S(=O)(=O)N(C)C)CC2)c1` gave AMA1-RON2 inh 3%, CHX counter 3, AmpC no deterg 12%, AmpC inh detg -4%, SARS PLpro yeast 3% and Shiga toxin inh 2.
